# Compound activity as filed in PubChem.
# Shown are actives, neighbours in structure and some others; about 2.8% of the full set was active somewhere.
# HSP90 inh = blocks HSP90-mediated luciferase refolding in reticulocyte lysate | Rabbit reticulocyte lysate, luciferase refolding luminescence, 3 h | inhibition, % at 5.6 µM | 0.91% of 290,000 active;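 active means inhibition above the screen-wide mean plus 3 SD, computed separately per campaign, cut at about 16% in these data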;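 further: 0% = DMSO wells and 100% = 60 µM geldanamycin wells; inhibitors lower the luminescence because luciferase stays unfolded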
# SENP8 block-1 = SENP8 (human) protease inhibition | recombinant SENP8, Nedd8 substrate fluorescence | inhibition, % at 20 µM | 0.64% of 360,000 active; in the data active means inhibition mostly above about 40%, no sharp cut-off; inactive means mostly below about 27%
# Target sequence (Q96LD8 whole entry, looked up): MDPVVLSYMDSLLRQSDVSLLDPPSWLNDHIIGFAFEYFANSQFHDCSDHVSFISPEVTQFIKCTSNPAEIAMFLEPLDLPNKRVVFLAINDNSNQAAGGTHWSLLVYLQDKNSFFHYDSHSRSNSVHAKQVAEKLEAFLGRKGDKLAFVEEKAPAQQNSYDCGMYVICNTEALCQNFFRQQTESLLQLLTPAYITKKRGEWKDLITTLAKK
# SENP6 block = SENP6 protease inhibition; Q9GZR1; Recombinant SENP6 catalytic domain, aminoluciferin luminescence; inhibition, % at 10 µM; 1.8% of 330,000 active; AID 2599;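 active means inhibition above about 50% at the single tested dose, limit read from the data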;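 further: plate controls were DMSO wells with enzyme for no effect and DMSO wells lacking enzyme for full effect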
# SENP7 inh = SENP7 protease inhibition; Q9BQF6; recombinant SENP7, Z-RLRGG-aminoluciferin luminescence, 40 min; inhibition, % at 5 µM; 1.5% of 330,000 active; AID 434973;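 active means inhibition above about 50% at the single test dose, limit read from the data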;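 further: plate controls were DMSO with enzyme for no effect and no enzyme buffer wells for full effect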
# SENP8 block-2 = blocks the human protease SENP8 | Q96LD8 | purified SENP8, Z-RLRGG-aminoluciferin cleavage, luminescence | inhibition, % at 10 µM | 1.2% of 330,000 active | AID 2540; in the data active means inhibition above about 50%
# SENP8 confirm = human SENP8 inhibition, confirmed; Recombinant SENP8, Z-RLRGG-aminoluciferin luminescence, 60 min; 40% of 6,200 active; shares compounds with SENP7 inh; inhibition, % at 12.5 µM; AID 488912;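 active means mean inhibition across replicates above about 50%, limit read from the data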
# SENP6 confirm = human SENP6 inhibition, confirmed; shares compounds with SENP7 inh; recombinant SENP6, Z-RLRGG-aminoluciferin luminescence; inhibition, % at 12.5 µM; 58% of 6,200 active; AID 488915
# SENP7 conf = human SENP7 inhibition, confirmed; shares compounds with SENP7 inh; recombinant SENP7, Z-RLRGG-aminoluciferin luminescence, 40 min; inhibition, % at 12.5 µM; 69% of 6,200 active
# Casp3 SENP sel = inhibits human caspase-3 in SENP selectivity test; shares compounds with SENP7 inh; purified caspase-3, Z-DEVD-aminoluciferin luminescence, 60 min; inhibition, % at 12.5 µM; 60% of 6,200 active;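 active means mean inhibition above about 50%, limit read from the data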;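 further: plate controls were enzyme with DMSO for no effect and wells without caspase-3 for full effect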
# Target sequence (P42574 28-227 limits assumed): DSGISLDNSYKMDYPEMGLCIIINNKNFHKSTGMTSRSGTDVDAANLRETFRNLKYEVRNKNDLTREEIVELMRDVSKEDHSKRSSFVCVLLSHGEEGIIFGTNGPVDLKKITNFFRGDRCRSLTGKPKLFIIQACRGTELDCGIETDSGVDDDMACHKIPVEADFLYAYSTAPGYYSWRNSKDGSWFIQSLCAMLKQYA
# SENP luc ctr = luminescence interference (SENP counter-screen). shares compounds with SENP7 inh. Pre-incubated SENP8/Z-RLRGG-aminoluciferin, luciferase luminescence interference. inhibition, % at 12.5 µM. 39% of 6,200 active;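 active means mean inhibition above about 50% when retested at one dose, limit read from the data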;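 further: plate controls were DMSO wells with completed reaction for no effect and substrate without enzyme for full effect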
# An asterisk follows results filed as active; . = no result given.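 How the source made its calls, unless noted: active means mean inhibition above about 50% in the one-dose retest (limit read from the data); inactive means the rest.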
SMILES,HSP90 inh,SENP8 block-1,SENP6 block,SENP7 inh,SENP8 block-2,SENP8 confirm,SENP6 confirm,SENP7 conf,Casp3 SENP sel,SENP luc ctr
CCCCSc1nc2c(cnn2-c2ccccc2)c(=O)n1N,-1,16,82*,68*,44,69*,67*,88*,63*,48
COc1ccc(S(=O)(=O)N2CCN(C(=O)Cc3ccsc3)CC2)cc1,.,-7,-15,1,-1,.,.,.,.,.
Cc1csc(NC(=O)c2oc3ccccc3c2C)n1,.,-74,42,46,17,.,.,.,.,.
O=C(Nc1ccc(NC(=O)c2ccc3c(c2)OCCO3)cc1)c1ccccc1,2,8,-31,-9,5,.,.,.,.,.
CCN(CC)c1ccc(NC(=O)Nc2ccccc2)cc1,9,12,83*,65*,64*,36,71*,88*,76*,52*
COc1cc(C(=O)NNC(=O)CCOc2ccccc2)cc(OC)c1OC,.,9,1,9,-2,.,.,.,.,.
O=C(N/N=C/c1ccc(N2CCOCC2)cc1)c1ccc(NS(=O)(=O)c2cccs2)cc1,0,-406,-16,-7,-7,.,.,.,.,.
C(=N\Nc1ncnc2ccccc12)/c1ccccc1,-1,10,47,66*,39,62*,59*,85*,69*,68*
Cc1nnc(NC(=O)Nc2cccc(Cl)c2)s1,-3,9,57*,47,26,31,52*,62*,56*,15
CC1CCN(c2ccc([N+](=O)[O-])cn2)CC1,0,5,-28,-7,-11,.,.,.,.,.
Cc1cc(C=C2C(=O)c3ccccc3C2=O)c(C)n1-c1cccc(C(=O)O)c1,0,-9,91*,51*,90*,97*,98*,101*,95*,92*
O=C(Nc1ccccc1)C(=O)Nc1ccc2c(c1)N(C(=O)C1CC1)CCC2,.,10,98*,99*,96*,56*,100*,103*,98*,27
Cc1cc(NS(=O)(=O)c2ccc(NC(=O)Nc3cccc(Cl)c3)cc2)no1,1,19,84*,69*,72*,10,81*,93*,67*,59*
O=C(/C=C/c1ccccc1Cl)Nc1ccncc1,-7,25,62*,30,35,26,21,68*,29,58*
CC(C(=O)c1ccccc1)C(O)c1ccccn1 (stereo not given),.,26,.,.,.,.,.,.,.,.
CCOc1ccc(C(=O)Nc2cccc(-c3ccc(N4CCOCC4)nn3)c2)cc1OCC,.,-22,4,3,-1,.,.,.,.,.
Cc1ccc(Nc2nc(N)c3ccccc3n2)cc1Cl,8,-289,97*,98*,97*,99*,100*,103*,93*,85*
Cc1nc(/C(N)=N/OC(=O)c2ccccc2Cl)c(C(F)(F)F)o1,2,-2,83*,88*,80*,88*,88*,98*,95*,88*
c1csc(-c2nc(N3CCCCC3)no2)c1,4,-289,66*,61*,53*,-18,43,84*,52*,4
O=C(Nc1cccnc1)c1ccc(C(=O)Nc2cccnc2)cc1,1,12,2,5,-2,.,.,.,.,.
O=C(Cc1c(F)cccc1Cl)Nc1ccc(S(=O)(=O)N2CCCC2)cc1,-4,-3,0,2,-5,.,.,.,.,.
COc1ccccc1-c1nc2ccccc2nc1-c1ccccc1OC,3,-248,0,-6,4,.,.,.,.,.
Cc1ccc(S(=O)(=O)n2nc(C)c(S(=O)(=O)N3CCOCC3)c2C)cc1,-4,7,-15,0,-6,.,.,.,.,.
NCCNc1cc(N2CCCC2)ccc1[N+](=O)[O-],2,20,-12,77*,1,-29,-14,-5,-6,-7
Cc1ccccc1-c1noc(-c2ccccc2C(=O)N2CCCC2)n1,4,14,-1,1,-1,.,.,.,.,.
SMILES,HSP90 inh,SENP8 block-1,SENP6 block,SENP7 inh,SENP8 block-2,SENP8 confirm,SENP6 confirm,SENP7 conf,Casp3 SENP sel,SENP luc ctr
Cc1onc(-c2ccccc2Cl)c1C(=O)NC(C)c1ccccc1 (stereo not given),8,2,12,-12,-4,.,.,.,.,.
O=C(/C=C/c1ccc2c(c1)OCO2)c1ccccn1,4,0,75*,71*,73*,92*,89*,95*,69*,68*
COc1ccc(CC(=O)Nc2ccc3c(c2)C(=O)N(CCC(=O)O)C3=O)cc1,-1,-33,-3,-6,-2,.,.,.,.,.
O=C(O)c1ccccc1N/N=C/c1cc(Br)cc(Br)c1O,-1,5,102*,9,92*,94*,98*,97*,70*,40
CCn1c(COc2ccccc2C)nc2ccccc21,-2,18,75*,47,58*,41,40,78*,53*,29
O=C(Cc1cccs1)N/N=C/C=C/c1ccco1,0,4,-2,1,-4,.,.,.,.,.
CC1CCCN(c2ncnc3c2cnn3-c2ccccc2)C1 (stereo not given),.,0,64*,42,62*,4,40,68*,43,53*
O=C1CCN(C(=O)Nc2ccccc2Cl)N1,1,37,-12,-7,-5,.,.,.,.,.
O=C1C=C(Nc2ccccc2C(=O)O)c2ccccc2C1=O,2,33,86*,44,86*,-8,93*,82*,46,37
CCOC(=O)c1cocc1C(=O)O,.,31,.,.,.,.,.,.,.,.
O=C(Cc1ccccc1)Nc1nc2ccccc2s1,-1,-2,5,-1,-13,.,.,.,.,.
c1ccc(-c2ccc(-c3nc(-c4cccnc4)no3)cc2)cc1,-5,-17,97*,99*,90*,70*,71*,80*,88*,35
Cc1cc(-c2nnc(SCC(=O)Nc3ccc(Cl)cn3)n2N)n[nH]1,-1,5,-3,6,-11,.,.,.,.,.
CCCCCCCC1CC(CSC(=N)N)OC1=O (stereo not given),2,18,-20,2,-1,.,.,.,.,.
Cc1c(O)ccc(C(=O)CN2CCN(Cc3ccccc3)CC2)c1O,-2,-14,-21,59*,-1,-12,-1,-9,-4,-3
